Source: PubChem
This is a sample that favours compounds with a hit; in the whole collection about 9% have one here.
LMNA splice mod – changes lamin A minigene splicing in HeLa cells; HeLa LMNA splicing GFP/RFP minigene ratio, 48 h; Potency, µM (doses to about 46.1 µM), hits mostly inhibitors; hit rate 0.01% among 200,000; AID 1487; active means well fitted inhibition curve with a large enough effect in the signal ratio, with a control signal flat, not every such curve was filed as active; inconclusive means small, poorly fitted or top-dose-only effect, or effect the other way, or a change in a side signal; the % refers to the signal ratio
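S3 HeLa cells stably expressing lamin A-EGFP splicing minigene plus DsRed2, 600 cells/well, 48 h compound exposure at 37C. Laser-scanning cytometry; analysed as GFP (500-530 nm)/RFP (575-640 nm) total intensity ratio; 0.5% DMSO vehicle.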
HttQ103 aggreg – mutant huntingtin aggregation inhibition. PC12 HttQ103-GFP aggregates, Acumen cytometry, 40 h. Potency, µM (series often up to 46.1 µM), usual class: inhibitors. hit rate 1.1% among 220,000. AID 1688; further: nearly all actives have a fitted effect of over 60% in size
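Aggregate formation scored by laser-scanning cytometer (488 excitation, 500–530 emission) in lysed PC12 cells expressing Q103-GFP after 100 nM tebufenozide induction; library tested in dose series, with ATPLite reagent added in the multiplex.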
HTT ATP protect – protects HTT-Q103 PC12 cells, measured by ATP; PC12 HTT-Q103 induced, cytoprotection, ATP luminescence, 40 h; Potency, µM (highest dose often 56.4 µM), most hits filed as activators; hit rate 0.14% among 230,000; further: nearly all actives have a fitted effect of over 45% in size
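Quantitative HTS on tebufenozide-induced (100 nM) PC12 cells expressing HTTQ103 exon 1–GFP; compounds tested as a concentration series; survival measured via cellular ATP.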
KinaseGlo FLuc – blocks Kinase-Glo luciferase, a counter-screen artifact; Potency, µM (top dose mostly 38.3 µM), actives largely listed as inhibitors; Q27757; hit rate 0.28% among 200,000; Kinase-Glo luciferase, ATP luminescence, 8 min; further: nearly all actives have a fitted effect of over 60% in size
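Luminescence was the read-out, taken after 8-minute incubation at ambient temperature. Luciferase turned over luciferin with 10 uM ATP in imidazole pH 7.2 buffer containing KCl, MgCl2, Tween 20 and BSA.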
ALDH1A1 inh – blocks purified human ALDH1A1 activity | P00352 | hit rate 7.3% among 220,000 | Purified ALDH1A1, NADH fluorescence, propionaldehyde substrate | Potency, µM (top dose mostly 75.3 µM), most hits filed as inhibitors; active means well fitted inhibition curve with a large enough effect, not every such curve was filed as active; inconclusive means small, poorly fitted or top-dose-only effect, or another doubt; inactive means no such curve, though single readings can be large or run the other way
HPGD inh – blocks human HPGD enzyme activity; hit rate 4.3% among 150,000; AID 894; purified HPGD, NADH fluorescence kinetic, PGE2 substrate; P15428; Potency, µM, most hits filed as inhibitors; active means well fitted inhibition curve with a large enough effect, not every such curve was filed as active; inconclusive means small, poorly fitted or top-dose-only effect, or another doubt; inactive means no such curve, though single readings can be large or run the other way
Target sequence (P15428 whole entry, looked up): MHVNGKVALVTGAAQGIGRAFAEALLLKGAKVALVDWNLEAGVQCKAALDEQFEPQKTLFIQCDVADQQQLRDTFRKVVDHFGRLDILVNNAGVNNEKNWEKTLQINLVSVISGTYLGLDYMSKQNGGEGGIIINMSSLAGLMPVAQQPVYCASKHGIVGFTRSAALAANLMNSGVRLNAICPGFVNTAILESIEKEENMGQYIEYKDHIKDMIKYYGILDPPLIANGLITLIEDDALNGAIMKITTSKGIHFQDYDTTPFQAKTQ
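NADH formation kinetics: reaction with 30 uM PGE2 and 1 mM NAD+ (final), 20 nM enzyme, Tris-HCl pH 8 with Tween 20, after 15 min compound preincubation at room temperature. Fluorescence change, last versus first of five reads.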
Hits are given with their value; n = inactive; u = inconclusive; x = no result shown; [ ] = remark or other dose. Unless noted, the call rests on the fitted dose curve; in most records, active means well fitted curve in the direction sought with a large enough effect; inconclusive means small, poorly fitted or top-dose-only effect, or another doubt; inactive means no such curve, though single readings can be large; an effect the other way counts as inactive or inconclusive.

SMILES	LMNA splice mod	HttQ103 aggreg	HTT ATP protect	KinaseGlo FLuc	ALDH1A1 inh	HPGD inh
CSc1nc2ccc(Br)cc2[nH]1	u	n[9.22 µM]	n[10 µM]	n	u	x
C=CCN1C(=O)C(CC(=O)Nc2ccc(OC)cc2)SC1=Nc1ccc(S(N)(=O)=O)cc1 (configuration not stated)	x	n	n	x	7.9µM	x
O=c1c(-c2cc(F)cc(F)c2)nc2cncnc2n1Cc1ccc(F)cc1	x	x	n	n	u	n
O=c1c2c3nc4ccccc4nc3n(/N=C/c3ccco3)c2ncn1CCC1=CCCCC1	n	u	n	n	25.1µM	n
CCc1cccc(CC)c1NC(=S)NC(C)c1ccccc1 (configuration not stated)	n	u	n[10 µM]	n	n	n
CCC(=O)Nc1ccc(NC(=O)c2ccco2)cc1	n	n	n	n	n	n
O=C1c2ccccc2C(=O)C12OC2c1cccc2ccccc12 (configuration not stated)	n	35µM	n[10 µM]	n	1µM	u
Cn1c(-c2ccccc2)cnc1NCc1cc2c(cc1[N+](=O)[O-])OCO2	n	n	n[10 µM]	n	12.6µM	n
CCOc1ccc(S(=O)(=O)NCc2ccccc2Cl)cc1C(N)=O	x	u	n	x	n	x
CCn1c2ccccc2c2cc(/C=N/NC(=O)c3ccncc3)ccc21	n	n[9.22 µM]	n[10 µM]	n	u	x
COC(=O)C1=C(C)Nc2ncnn2C1c1ccc(C)o1 (configuration not stated)	n	n	n	n	n	n
CCc1ccc(N2C(=O)CC(N(CC3CCCO3)C(=O)/C=C/C(=O)O)C2=O)cc1 (configuration not stated)	n	n	x	n	u	n
COc1ccc(Cl)cc1S(=O)(=O)Nc1cccc(-c2ccc(N3CCCC3)nn2)c1	n	x	x	x	x	x
CCCCSc1nnc(-c2ccccc2N)c(=O)[nH]1	n	u	n	n	1.6µM	n
COc1cccc2cc(C(=O)OC3CCN(C)CC3)c(=O)oc12	n	n	n[10 µM]	n	n	n
CCC1=NNc2cccc3c(OC)ccc1c23	n	n[9.22 µM]	n	n	u	14µM
O=C(c1cccc(F)c1)N1CCC[C@@]2(CCN(Cc3ccccc3)C2)C1	x	x	u	n	n	18µM
CCN1C(=O)c2cccc3c(NS(=O)(=O)c4ccc(NC(C)=O)cc4)ccc1c23	u	n	n[10 µM]	n	u	n
Cc1cc(C(=O)N/N=C/c2cc(Br)cc(Br)c2OC(=O)c2ccccc2)n[nH]1	u	4.5µM	n[10 µM]	n	n	n
COc1ccc(CCNS(=O)(=O)c2ccc3c(c2)OCCO3)cc1	n	n	n	n	n	n
COc1ccc(CCNC(=O)C23CN(Cc4ccccc4)CC2C(c2ccc([N+](=O)[O-])cc2)=NO3)cc1 (configuration not stated)	n	n	n[10 µM]	n	15.8µM	n
COC(=O)C1=C(C)OC(N)=C(C#N)C1c1cc2cccc(C)c2nc1Cl (configuration not stated)	x	n[9.22 µM]	u	n	28µM	x
Cn1c(-c2ccc(Cl)cc2)cnc1NCc1cc2c(cc1[N+](=O)[O-])OCO2	n	n	n[10 µM]	n	14.1µM	n
O=C(N/N=C/c1ccc(N2CCCCC2)o1)c1ccccc1[N+](=O)[O-]	n	u	x	n	u	10µM
C#CCn1cnc2c(cnn2-c2ccc(C)c(C)c2)c1=O	n	n	n	n	14µM	n
SMILES	LMNA splice mod	HttQ103 aggreg	HTT ATP protect	KinaseGlo FLuc	ALDH1A1 inh	HPGD inh
COCCNc1nc(C)c(C(C)=O)s1	x	n	n	n	u	x
O=C(CCCc1c[nH]c2ccccc12)N1CCN(S(=O)(=O)c2cccs2)CC1	u	n	n[10 µM]	n	u	n
c1csc(CNc2ccnc(-c3ccoc3)n2)c1	u	x	n	x	11.2µM	x
CCN(CC)S(=O)(=O)c1ccc(-c2nnc(SCC(=O)Nc3cc(OC)cc(OC)c3)o2)cc1	n	n	n	n	13µM	n
COc1cccc(NC(=S)NNC(=O)C(C)n2nc(C)c([N+](=O)[O-])c2C)c1 (configuration not stated)	n	n	n	n	n	n
O=[N+]([O-])c1ccccc1S(=O)(=O)N1CCN(CC2CC=CCC2)CC1 (configuration not stated)	n	n[9.22 µM]	n	n	14µM	x
Cn1[nH]c(CSc2ccc(Cl)cc2)cc1=O	n	n	n[10 µM]	n	1.8µM	x
Cc1noc(C)c1-c1ccc2ncnc(NC3CC3)c2c1	u	x	n	n	n	14.1µM
O=C(NC1CCCCC1)C(=S)N1CCOCC1	x	n[9.22 µM]	n[1.9 µM]	n	24µM	x
Cc1cccc([N+](=O)[O-])c1NC(=O)CN(Cc1ccccc1)Cc1ccccc1	n	n	n[0.074 µM]	n	n	n
COC(=O)[C@@]1(Cc2ccc(F)cc2)[C@H]2c3cc(C(=O)N4CCCC4)n(Cc4ccc(C)o4)c3C[C@H]2CN1C(=O)c1ccccc1	x	x	n	n	n	22µM
Cc1cc(C)cc(-n2c(SCC(=O)Nc3ccc4c(c3)OCCO4)nc3c([nH]c4ccccc43)c2=O)c1	n	x	x	x	x	x
O=C(CCNC(=O)c1ccccc1Cl)Nc1ccc2c(c1)OCO2	n	n	n	n	n	n
CCOc1cccc(-c2nnc3sc(C4CCCCC4)nn23)c1	u	u	n	n	25µM	32µM
O=C(CC(c1ccccc1)C1CCCCC1=O)c1ccco1 (configuration not stated)	n	n	n[10 µM]	n	u	u
COc1cc2c(cc1OC)C(COc1cc(C)cc(C)c1)N(C(=O)c1ccc(S(=O)(=O)N3CCCC3)cc1)CC2 (configuration not stated)	n	x	x	x	x	x
O=C(COC(=O)COc1ccccc1[N+](=O)[O-])Nc1ccc(S(=O)(=O)N2CCCCC2)cc1	n	n[9.22 µM]	n	n	14µM	n
CCN(C(=O)CCS(=O)(=O)c1ccc(Br)cc1)c1ccc2c(c1)OCO2	n	n	n	n	16µM	n
CCN(Cc1ccccc1)S(=O)(=O)c1cc(C(=O)NCC2CCCCC2)ccc1OC	u	n	n[10 µM]	n	u	n
N#Cc1ccccc1-c1cncnc1NCc1cccnc1	n	x	n	n	28.2µM	u
S=c1[nH]nc(-c2ccccc2)c2ccccc12	n	x	x	n	8.9µM	x
COc1cc(C2NC(=S)NC3=C2CCc2ccccc23)cc(OC)c1OC (configuration not stated)	n	n	n[10 µM]	n	u	n
Cc1ccc(C(C(=O)NC2CCCCC2)N(Cc2cccnc2)C(=O)C2COc3ccccc3O2)o1 (configuration not stated)	n	n	n[10 µM]	n	13µM	n
Cc1cccc2cc(C(c3nnnn3CC3CCCO3)N3CCc4ccccc4C3)c(=O)[nH]c12 (configuration not stated)	n	n	n	n	13µM	n
COc1ccc(-c2noc(C3CCCN(C(=O)c4ccccc4)C3)n2)cc1 (configuration not stated)	x	n[9.22 µM]	n[10 µM]	x	x	x
CCSc1nnc(-c2ccc(Cl)cc2Cl)o1	n	n	n	n	u	14µM
COCCSc1ccccc1C(=O)NCc1ccco1	n	n	n	n	14.1µM	8.91µM
